This is a sample that favours compounds with a hit; in the whole collection about 3.5% have one here.
GPR151 ag – activates the human receptor GPR151 | PathHunter beta-arrestin GPR151 cells, luminescence | Q8TDV0 | 1% of 650,000 active | activation, % at 11.2 µM | AID 1508602; in the data active means activation above about 4.9%;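 further: 0% = median of compound wells and 100% = cells with positive control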
MITF inh – human MITF inhibition, primary screen. AlphaScreen MITF homodimerization, bead proximity signal. inhibition, % at 2.6 µM. 0.91% of 650,000 active; in the data active means inhibition above about 50%;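 further: 0% = vehicle wells with protein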
Target sequence (O75030 whole entry, looked up): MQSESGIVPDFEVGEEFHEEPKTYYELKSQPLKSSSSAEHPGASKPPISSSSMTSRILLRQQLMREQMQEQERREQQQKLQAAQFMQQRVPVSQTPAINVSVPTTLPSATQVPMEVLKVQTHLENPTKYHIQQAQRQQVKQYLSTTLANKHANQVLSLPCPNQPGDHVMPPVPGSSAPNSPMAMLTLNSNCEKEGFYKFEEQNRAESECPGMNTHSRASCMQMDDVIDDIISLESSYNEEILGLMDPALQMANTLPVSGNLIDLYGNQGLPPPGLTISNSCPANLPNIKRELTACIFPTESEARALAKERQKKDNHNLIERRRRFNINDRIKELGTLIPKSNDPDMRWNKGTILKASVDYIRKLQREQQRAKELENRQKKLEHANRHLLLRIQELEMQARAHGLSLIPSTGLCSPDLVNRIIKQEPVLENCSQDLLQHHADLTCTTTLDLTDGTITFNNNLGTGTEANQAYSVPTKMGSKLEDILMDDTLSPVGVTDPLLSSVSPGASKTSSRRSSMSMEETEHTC
FBW7 activator – activators of human E3 ligase FBW7; 0.13% of 650,000 active; AlphaScreen FBW7–phospho-cyclin E peptide binding, activator screen; normalized activity (activation), % at 26.1 µM; in the data active means normalized activity above about 1.9%;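 further: purified mutant Fbw7 with reduced substrate affinity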
TEAD-YAP block – TEAD-YAP interaction inhibition. HEK-TIYL cells, TEAD-Gal4/YAP UAS-luciferase luminescence. inhibition, % at 9.12 µM. 1.4% of 640,000 active. AID 1259422; in the data active means inhibition above about 32%;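 further: 0% = median of test compound wells and 100% = reference inhibitor wells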
MITF inh conf – human MITF inhibition, confirmation; shares compounds with MITF inh; AlphaScreen MITF homodimerization, biotin/His-MITF beads; inhibition, % at 2.6 µM; 16% of 4,700 active;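 active means inhibition above a cutoff derived from the DMSO control wells, cut at about 28% in these data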;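 further: 0% = MITF dimer wells with DMSO only; inhibitors lower the bead chemiluminescence by keeping MITF from dimerizing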
AlphaScreen intf2 – AlphaScreen optical interference, counter-screen | LysRS AlphaScreen counterscreen, signal interference, triplicate | 7.6% of 4,700 active | shares compounds with MITF inh | inhibition, % at 2.6 µM;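 active means inhibition above a cutoff derived from the DMSO control wells, cut at about 30% in these data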
* = called active by the depositor; x = not tested or not shown.

SMILES	GPR151 ag	MITF inh	FBW7 activator	TEAD-YAP block	MITF inh conf	AlphaScreen intf2
CC(=O)c1cccc(-c2nc(Nc3ccccc3)c3[nH]cnc3n2)c1	4.3	-3.7	0.0	1.2	x	x
O=[N+]([O-])c1ccccc1CN1CCN(C2CCN(Cc3ccccc3)CC2)CC1	-1.6	87.6*	0.0	3.0	2.0	12.6
CC(=O)Nc1ccc2nc(CN3CCC(CO)(CC4CCCCO4)CC3)ccc2c1 (centres undefined)	-0.3	8.5	0.1	14.9	x	x
COC(=O)C1=C(C)Nc2ncnn2C1c1cccc(OC)c1 (centres undefined)	1.0	18.7	0.0	-2.4	x	x
CCC/C(=N\NC(=O)CNC(=O)c1ccccc1Br)c1ccccc1	0.0	-6.9	-0.1	-2.0	x	x
O=C(CCCCC(=O)Nc1ccc(F)cc1F)Nc1ccc(F)cc1F	1.5	5.2	0.0	6.4	x	x
Cc1ccc(NC(=O)C2(S(=O)(=O)c3ccc(Cl)cc3)CC2)cc1	1.2	-6.8	0.0	1.1	x	x
COc1cc(O)c(C)c(O)c1	-2.3	14.3	0.1	-4.3	x	x
O=C(O)c1cc(-c2ccco2)nc2ccc(Br)cc12	-0.4	58.0*	-0.3	-6.8	19.8	17.8
CC(C)(C)c1ccc(OCCON2C(=O)CCC2=O)c(Cl)c1	3.3	-27.8	-0.1	2.1	x	x
c1ccc(N2CCN(Cc3ccccn3)CC2)cc1	1.2	29.7	0.0	-1.9	x	x
Cc1cc(Cl)c(OCCOCCn2ccnc2)c(Br)c1	1.5	75.2*	-0.1	-6.6	17.1	19.7
O=C(Nc1cccc2ncccc12)C12CC3CC(CC(C3)C1)C2	0.6	11.8	0.5	-10.5	x	x
CN1CCN(Cc2cn[nH]c2-c2ccc(Cl)cc2)CC1	-0.5	37.6	0.5	3.9	x	x
O=C(O)c1cccc(S(=O)(=O)N2CCC(c3nc4ccc(Cl)cc4[nH]3)CC2)c1	1.9	69.1*	0.0	7.9	10.1	16.5
CCOc1ccc(-c2noc(CCC(=O)NC)n2)cc1OC	-0.3	-0.6	0.1	-15.4	x	x
CCN1CCN(CC(=O)Nc2ccc(F)cc2)CC1	0.1	82.9*	0.0	-0.6	17.1	20.9
CCOC(=O)C(C(=O)OCC)C(Cc1ccc(OCC(F)(F)F)cc1)NC=O (centres undefined)	-0.9	-3.3	0.1	-4.3	x	x
CCOC(=O)c1cnc2ccccc2c1Nc1ccc(O)cc1	1.2	-4.0	-0.1	-0.7	x	x
COc1cccc(C=O)c1OS(=O)(=O)c1ccc(Cl)cc1	0.7	-4.6	-0.1	10.9	x	x
CN1CCN(CC(O)Cn2cc(C=O)c3ccccc32)CC1 (centres undefined)	2.2	65.8*	-0.1	-15.1	-0.1	-4.9
Cc1ccccc1NS(=O)(=O)c1ccc(OCC(=O)O)cc1	-1.4	2.2	-0.1	-12.8	x	x
COC(=O)COc1cccc(-c2nc(Nc3ccc4[nH]ncc4c3)c3ccccc3n2)c1	0.2	12.8	-0.1	3.0	x	x
COCCCNC(=O)c1ccc(OC)cc1	-1.6	23.4	0.1	-10.2	x	x
Nc1cc2c3c(cc(N)cc3c1)C(=O)N(O)C2=O	0.0	106.4*	-1.7	-8.3	111.0*	94.2*
SMILES	GPR151 ag	MITF inh	FBW7 activator	TEAD-YAP block	MITF inh conf	AlphaScreen intf2
O=C(Nc1ccc2ccccc2c1)c1scc2c1CCCC2	-2.5	-22.6	0.0	24.7	x	x
CC(=O)N/C(=C\c1ccccc1)C(=O)OCC(=O)OC(C)(C)C	-0.4	53.9*	-0.1	-7.7	13.8	12.3
O=C(CCC1CCCC1)N1CCN(Cc2cccc(F)c2)CC1	0.3	63.0*	0.0	5.2	-9.5	-7.9
O=C(CNCc1ccco1)NCc1ccc2c(c1)OCO2	-0.2	66.5*	-0.1	1.5	9.5	21.4
c1ccc(CN2CCC(NCc3c[nH]c4ccccc34)CC2)cc1	-1.4	61.9*	-0.1	-3.3	11.6	16.7
OC(CNC1CCCC1)COCc1ccccc1Cl (centres undefined)	0.3	26.1	-0.1	5.3	x	x

Bioassay records from PubChem.
